Results: PubChem BioAssay AID1347069 (National Center for Advancing Translational Sciences (NCATS), 2019)
The whole screen tested about 44,000 compounds, of which fewer than 10 were called active. The call rests on the fitted dose curve; in most records, active means well fitted inhibition curve with a large enough effect; inconclusive means small, poorly fitted or top-dose-only effect; inactive means flat fitted curve, though single readings scatter. The list is a sample of the results.

Biological target: Tumor susceptibility gene 101 protein (Homo sapiens) (UniProt Q99816)
Sequence (Q99816 whole entry, looked up): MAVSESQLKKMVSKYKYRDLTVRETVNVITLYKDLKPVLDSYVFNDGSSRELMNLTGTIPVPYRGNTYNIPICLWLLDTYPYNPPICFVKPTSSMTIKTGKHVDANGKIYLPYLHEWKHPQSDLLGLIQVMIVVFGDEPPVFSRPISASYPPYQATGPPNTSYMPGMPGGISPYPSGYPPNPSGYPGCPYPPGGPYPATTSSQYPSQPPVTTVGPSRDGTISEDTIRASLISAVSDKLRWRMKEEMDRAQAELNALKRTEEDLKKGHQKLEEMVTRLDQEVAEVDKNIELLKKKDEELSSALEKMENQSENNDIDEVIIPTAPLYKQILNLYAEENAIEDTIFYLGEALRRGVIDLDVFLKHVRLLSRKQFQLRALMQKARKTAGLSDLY
Experiment: qHTS Validation Assay for Inhibitors of HIV-1 Budding by Blocking the Interaction of PTAP/TSG101: Sytravon Library Screen; further: 0% is about no effect
Settings: Fluorescence polarization, FITC-PTAP peptide/Tsg101, 20 min; series mostly up to 115 µM; activity change, negative = inhibition: at the top concentration
Description: Stages of the HIV-1 replication cycle, specifically virus assembly and release, provide underexploited targets for the development of novel antiviral inhibitors. The late stages of HIV-1 replication are mediated by the Gag precursor protein, Pr55Gag. Expression of Pr55Gag is both necessary and sufficient for the production of virus-like particles from Gag-expressing cells. The Gag protein hijacks key host proteins involved in endocytic machinery of the host cell to promote endosomal processing and viral budding. The budding process requires a direct interaction between a […] (PTAP) motif in the p6 domain of Gag and the cellular endosomal sorting protein known as Tsg101. In this way, the Gag PTAP motif promotes the host cells to recruit viral particles to the plasma membrane where the new viral particles are released, effectively turning the host cells into viral factories. A fluorescence polarization assay has been developed to quantitatively measure the PTAP-Tsg101 interaction which can be used to screen for inhibitors of this interaction. This assay was run against the NCGC Sytravon Library collection. NIH Molecular Libraries Probe Production Network [MLPCN] NIH Chemical Genomics Center [NCGC] Grant: R03 MH087464-01A1 PI Name: Dr. Eric Freed, NCI
Two uL of the Tsg101 binding domain in buffer (10 mM HEPES pH 7.5; 0.15 M NaCl, 0.01% Tween 20; 3 mM EDTA;0.1 mM TCEP) was dispensed into Greiner black MB 1536-well plates (final concentration 10 uM). Then, 23 nL of compounds or DMSO were delivered to each well using a pin tool. Finally, 2 uL of a FITC-labeled peptide containing the PTAP motif (1) in the same buffer was dispensed (50 nM final concentration) and the binding was allowed to proceed for 20 min. at r.t. Fluorescent polarization was determined using FITC excitation and polarized emission filters on a Perkin Elmer Envision. Assay cut-off (positive/negative criteria): Actives defined by CRC class, <25 µM; Efficacy <60% inhibition. The total fluorescent intensity from S and P channels will be used to flag fluorescent compounds.

Activity change, negative = inhibition, inactive:
Cc1ccc(CCNC(=O)c2ccc3c(c2)N(Cc2cc(C)ccc2C)C(=O)c2ccccc2S3=O)cc1 (configuration not stated) 1.61%
COc1ccc(-c2cn3c(C)c(C(=O)Nc4cc(C)cc(C)c4)sc3n2)cc1 2.11%
O=C(O)c1ccc(Nc2nc(-c3ccccc3)c3cc(Br)ccc3n2)cc1 -17.5%
CCc1cc2c(-c3ccccc3)cc(=O)oc2c2c1OCN(Cc1ccc(C)cc1)C2 -3.39%
CC(C)c1ccc(OCC(=O)N(Cc2ccc(N(C)C)cc2)C2CCS(=O)(=O)C2)cc1 (configuration not stated) -7.04%
Cc1ccc(C2c3[nH]c4ccccc4c3CCN2C(=O)c2cccc(C)c2)cc1 (configuration not stated) 0.206%
CC(C)(C)c1ccc(C(=O)Nc2ccc3c(c2)CCCN3C(=O)c2cccs2)cc1 -7.67%
COc1ccc(OC)c(NC(=O)CSC2=Nc3ccccc3C3=NC(CC(=O)NCc4ccc(F)cc4)C(=O)N23)c1 (configuration not stated) 1.59%
CCCCCn1c(CCCNC(=O)c2ccccc2OC)nc2ccccc21 -6.58%
Cc1oc2ccc(O)c(CN3CCCCC3)c2c1C(=O)Nc1cccc(C(F)(F)F)c1 -2.89%
COc1ccc(-n2c(SCC(=O)Nc3ccc(Cl)c(C)c3)nc3n[nH]c(C)c3c2=N)cc1 -0.559%
CCCCN(C)CCCNC(=O)CN1N=C(c2ccc(OC)cc2)CCC1=O 1.5%
Cc1ccc(-n2nc(C)c3c(C)cc(=O)n(CC(=O)Nc4ccc(C(C)C)cc4)c32)cc1 -0.986%
COc1cccc(Cn2c(SCc3ccc(C(=O)N4CCC(C)CC4)cc3)nc3ccncc32)c1 -3.99%
O=C(COc1ccc(Cl)cc1)N(Cc1ccco1)Cc1ccco1 1.1%
Cc1ccc2c(c1)c1c(c(=O)n(-c3ccccc3)c(=O)n1CC(=O)c1ccc(Cl)cc1)n2C 0.738%
O=C(C1CCC(Cn2c(=O)c3sccc3n(Cc3ccccc3F)c2=O)CC1)N1CCCCC1 (configuration not stated) -6.37%
CCN1CCN(C(c2ccc(C)cc2)c2c(O)cc(C)n(Cc3ccco3)c2=O)CC1 (configuration not stated) -3.55%
CCCCn1c(=O)c2oc3ccccc3c2n(CC(=O)Nc2ccccc2OC)c1=O 3.66%
Cc1ccc(NC(=O)CN2C(=O)CC(C)Sc3ccccc32)c(C)c1 (configuration not stated) 3.04%
Cc1csc2nc(COC(=O)c3ccccc3NC(=O)c3ccccc3Cl)cc(=O)n12 -4.86%
COc1ccccc1CNc1nccn(-c2ccc(F)cc2)c1=O 1.54%
Cc1cc(OC(C)C(=O)Nc2sc3c(c2C(N)=O)CCCC3)ccc1Cl (configuration not stated) -0.431%
Cc1cc(C)c2sc(NC(=O)c3ccc(S(=O)(=O)N4CCCC4)cc3)nc2c1 4.94%
COc1cccc(CNC(=O)c2ccc3c(Cl)c4c(nc3c2)CCCC4)c1 3.82%
COc1ccc(-c2nc3ccc(C(=O)NCc4ccc(C)cc4)cc3nc2-c2ccc(OC)cc2)cc1 -6.79%
CNC(=O)c1ccc(-c2nc(CN3CCc4ccccc43)c(C)o2)cc1 -3.21%
Cc1cccc(NC(=O)N2CCN(C)c3ncccc32)c1C -11.3%
O=C(Nc1ccc(Oc2ccccc2)cc1)C1CCN(S(=O)(=O)c2ccc(Cl)cc2)CC1 -2.62%
O=C(Cn1ncc2c3ccccc3n(Cc3ccccc3)c2c1=O)NC1CCCCCC1 -1.3%
Cc1ccccc1-c1nc2cc(NC(=O)c3cccc(OCCC(C)C)c3)ccc2o1 5.77%
O=C(OCc1cc(=O)n2nc(C3CC3)sc2n1)c1ccccc1Cl 0.428%
CCCn1c(NCc2ccccc2F)nc2ccccc21 -0.519%
Cc1c(Cl)cccc1-c1ccc(CNCCCSc2nnnn2C)o1 0.191%
Cc1cccc(NC(=O)c2cc3c(C)nn(-c4ccccc4)c3s2)c1 -2.19%
COc1ccc(NC(=O)Cn2cc(C(=O)c3ccncc3)c(=O)c3cc(C)ccc32)cc1Cl -2.08%
COc1cccc2c1cc1c(=O)n(CC(=O)N3CCN(c4ccccc4)CC3)nc(C)n12 0.0884%
O=C(Nc1cc(Cl)cc(Cl)c1)c1ccc2c(c1)N(Cc1cccc(Cl)c1)C(=O)c1ccccc1S2=O (configuration not stated) 0.631%
Cc1cccc(CNS(=O)(=O)c2ccc(-c3cnc(C4CC4)o3)cc2)c1 -0.156%
CSc1cccc(NC(=O)CN2C(=O)CCc3cc(S(=O)(=O)N4CCCCC4)ccc32)c1 -4%
CCCN(CCC)CCCNC(=O)Cn1cc2c(n1)-c1c(oc(C(=O)N3CCCC3)c1C)CC2 0.792%
CCN1CCN(CCCNC(=O)c2ccc3c(c2)sc2nc(-c4ccc(OC)cc4)cn23)CC1 -0.122%
CCOC(=O)C1CCN(c2nc3c(S(=O)(=O)c4ccc(CC)cc4)nnn3c3ccc(Cl)cc23)CC1 3.23%
O=C(c1ccc2c(c1)N(Cc1ccccc1)C(=O)c1ccccc1S2(=O)=O)N1CCC(Cc2ccccc2)CC1 -1.43%
CCC(C(=O)Nc1cccc(Cl)c1C)n1nc(-c2ccc(C)cc2)ccc1=O (configuration not stated) -0.32%
COC(=O)c1ccc(NC(=O)c2cnn(-c3ccc(Cl)cc3)c2C2CCN(C(=O)OC(C)(C)C)CC2)cc1 -0.729%
O=C(CSc1nc2ccccc2nc1Cc1ccccc1)N1CCCCC1 -0.453%
Cn1c(=O)c2c(ncn2CC(=O)Nc2cccc(C(F)(F)F)c2)n(C)c1=O -3.44%
Cc1cccc(N(C)C(=O)CS(=O)(=O)c2cccc3nsnc23)c1 -1.31%
CC(C)(C)c1ccc(C(=O)N2CCC(c3nc(-c4ccc(S(=O)(=O)N5CCCC5)cc4)no3)CC2)cc1 -4.06%
CSc1ccc(C2c3c(oc4ccccc4c3=O)C(=O)N2CCCN2CCOCC2)cc1 (configuration not stated) -5.71%
CCCCNC(=O)C1CCCN(c2nnc(C)c3c(C)n(-c4ccc(Cl)cc4)nc23)C1 (configuration not stated) -6.8%
Cc1ccc(NC(=O)c2ccc3[nH]c(C)cc(=O)c3c2)c(C)c1 -2.8%
CCn1c(C)c(C)c2cc(C(=O)NCCc3cc(OC)ccc3OC)ccc21 0.404%
COc1ccc(-c2cc(-c3ccccc3)nc3c2COc2ccc(Cl)cc2-3)cc1 -2.13%
CC(C)Cn1c(=O)c2ccccc2n2c(-c3cccc(Cl)c3)nnc12 2.06%
CCc1nnc(SCc2nc(-c3cccc(C)c3)oc2C)c2cc3sc(C)cc3n12 0.355%
COc1ccc(NC(=O)Nc2cccc(-c3noc(C)n3)c2)cc1 -0.369%
Cc1ccc2oc(=O)c3cnn(CC(=O)N4CCN(c5cccc(Cl)c5)CC4)c3c2c1 0.242%
CCc1ccc(NC(=O)c2cnc3c(-c4ccccc4)c(C)nn3c2C)cc1 -1.8%
COc1ccc(-c2csc(-c3c(N)c(C(=O)c4ccc(OC)c(OC)c4)n4ccccc34)n2)cc1 3.42%
Cc1ccc(C)c(N2CCN(C(c3ccccc3)c3nnc(-c4ccccc4)o3)CC2)c1 (configuration not stated) 0.0723%
Fc1ccc(-c2nn(-c3ccccc3Cl)c3c2cnc2ccccc23)cc1 2.46%
CCOc1ccccc1CNC(=O)c1ccc2c(c1)nc1n2CCC(C)C1 (configuration not stated) -0.0943%
COc1ccccc1OCC(=O)Nc1nnc2n1CCS2 -0.292%
CCOC(=O)c1c(C)oc2ccc(N(C(=O)c3ccncc3)S(=O)(=O)c3ccc(CC)cc3)cc12 1.17%
O=C(CCS(=O)(=O)c1ccccc1)N(Cc1cccnc1)c1nc2c(F)cccc2s1 -1.2%
Cn1c(=O)sc2cc(NS(=O)(=O)c3ccc(C(C)(C)C)cc3)ccc21 -5.39%
COc1ccc2c(CNCCc3ccccc3C)c(C(=O)O)n(Cc3ccccc3C)c2c1 -3.79%
Cc1cc2c(cc1C)C(c1cccc(OC(C)C)c1)CC(=O)N2 (configuration not stated) -1.3%
CCc1nn(CCCC(=O)NCc2ccccc2OC)c(=O)c2cc3occc3n12 -0.0025%
Cc1cccc(NC(=O)c2ccc(F)c(S(=O)(=O)N(C)C3CCCCC3)c2)c1 0.693%
COc1ccc(CCNC(=O)c2ccc3c(c2)nc(C)n3-c2ccc(Br)cc2)cc1OC 0.65%
CCCCn1cc(S(=O)(=O)c2ccc(OCC)cc2)c(=O)c2cc(OC)c(OC)cc21 -6.12%
COc1ccccc1CNc1nc2ccc(Cl)cc2n2cnnc12 -1.28%
Cc1ccccc1CNC(=O)CCc1cn(Cc2ccccc2C)c2ccccc12 10.9%
COc1ccccc1-n1c(-c2ccc(C)cc2)cn2c3c(=O)n(C)c(=O)n(C)c3nc12 -1.18%
CCOC(=O)C1CCCN(C(=O)c2ccc(-n3ccc4ccccc43)s2)C1 (configuration not stated) -0.557%
Cc1cc(C)cc(NC(=O)c2cnc3sc(N4CCCC4)nn3c2=O)c1 -0.768%
COc1cc(NC(=O)CSc2nc3nc(C)c(Cc4ccc(C)cc4)c(C)n3n2)cc(OC)c1OC -13.3%
Cc1oc(C)c2c(=O)cc(-c3ccc4c(c3)OCO4)cc(OC(=O)c3ccc(Cl)cc3)c12 -2.11%
COc1cccc(N=C2SC(C(=O)Nc3cccc(Cl)c3)CC(=O)N2C)c1 (configuration not stated) -1.5%
Cc1ccccc1-c1nc2scc(CCNC(=O)C(=O)Nc3ccc(F)cc3F)n2n1 -0.431%
O=C(CSCc1cnn(-c2ccccc2)c1-n1cccc1)NCc1ccc(Cl)cc1 -1.64%
CCN(CC)S(=O)(=O)c1ccc(C(=O)N=c2sc3cccc(OC)c3n2C)cc1 2.51%
CC(=O)Nc1ccc(NC(=O)c2cc3sccc3n2Cc2ccc(F)cc2)cc1 -6.8%
CC(C)Cn1c(C2CC(=O)N(c3ccccc3Cl)C2)nc2ccccc21 (configuration not stated) 1.31%
CC1=C(C(=O)OCC2CCCCC2)C(c2c(F)cccc2Cl)CC(=O)N1 (configuration not stated) -0.961%
COc1cc(Cl)c(C)cc1NC(=O)CCc1nc2cccnc2n1Cc1cccs1 -0.925%
COc1ccc(-c2nc(Cn3c(=O)cc(C)c4c(C)nn(-c5ccccc5)c43)c(C)o2)cc1OC 1.24%
CCC(=O)N1CCc2cc(Br)cc(S(=O)(=O)Nc3ccc(C)cc3C)c21 -1.22%
CC(C)c1ccc(S(=O)(=O)Nc2ccc(O)c(Sc3nc4ccccc4s3)c2)cc1 -8.58%
Cc1ccc(-c2nn3c(=O)cc(CN4CCN(S(=O)(=O)c5ccc(Cl)cc5)CC4)nc3s2)cc1 -1.06%
NS(=O)(=O)c1ccc(NC(=O)COc2ccc(S(=O)(=O)NC3CCCCC3)cc2)cc1 -1.5%
Cc1ccc(NC(=O)Cc2ccc(NC(=O)N3CCCCc4ccccc43)cc2)cc1 0.025%
CC1CCC(N2CC(=O)N(CCC3=CCCCC3)C(c3ccc(F)cc3)C2=O)CC1 (configuration not stated) -9.66%
CCOc1ccccc1CNC(=O)c1ccc(-n2c(C)cc3c2CCC(C)C3)cc1 (configuration not stated) 1.74%
O=S(=O)(c1ccc(Br)cc1)c1nnn2c1nc(NC1CCCCCC1)c1sccc12 -3.9%
Cc1oc(-c2ccccc2)nc1Cn1c(SCc2cccc(C(F)(F)F)c2)nc2cccnc21 0.507%
CCCCOC(=O)/C(C#N)=C/c1ccc(-c2cccc(C(F)(F)F)c2)o1 8.04%
CCOc1ccccc1C(=O)Nc1ccc(S(=O)(=O)N2CCCCC2c2cccnc2)cc1 (configuration not stated) 1.42%
CN(Cc1ccccc1)c1ncnc2onc(-c3ccc(F)cc3)c12 -1.11%
Cc1cccc(C(C)C)c1NC(=O)C(NS(=O)(=O)c1cccc2nsnc12)c1ccccc1 (configuration not stated) -0.333%
Cc1cccc(Cc2c(C)nc3nc(SCc4ccccc4Cl)nn3c2C)c1 0.0529%
Cc1ccc(/C=C(\C#N)C(=O)Nc2cc(C)ccc2C)cc1 -0.172%
COc1ccc(Cn2c(=O)n(-c3ccccc3C)c(=O)c3c4c(sc32)CN(C(C)=O)CC4)cc1 -0.737%
CCOC(=O)c1cc2c(=O)n3ccccc3nc2n(CC2CCCO2)c1=NC(=O)c1ccccc1F (configuration not stated) 0.0852%
